Results on 8 compounds are retold here after PubChem BioAssay (NCI).

Compounds without any hit were thinned out: in the full panel of roughly 83,000, 20% have a hit.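 Single-concentration screen, 48 h exposure, 96-well plates. Endpoint: percent growth. Below 10 = active.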 A number with no mark means an inactive call. Calls of active or inactive are those of the source.

Some test systems named below: DU-145 prostate; K-562 leukemia; MALME-3M melanoma; MDA-MB-231 breast; RXF 393 renal; SF-268 CNS; SF-295 CNS; SF-539 CNS; UACC-257 melanoma; M14 melanoma; HCT-15 colon; HT29 colon; SNB-75 CNS; SNB-19 CNS; U251 CNS; PC-3 prostate; SK-MEL-5 melanoma; UACC-62 melanoma; LOX IMVI melanoma.
Common to all, as to assay: NCI-60 one-dose screen, 48 h (100 = growth as untreated, 0 = no growth, -100 = all killed)
Holding throughout (details): 10 µM unless noted

As to `COc1ccc(NC(=O)/C=C/c2ccc(Cl)c(Cl)c2)cn1`, the growth in the test with DU-145 prostate was 96.7%; in the test with K-562 leukemia, 58%; in the test on MALME-3M melanoma, 92%; in the test with MDA-MB-231 breast, 95%; in the test with RXF 393 renal, 89.4%; in the test with SF-268 CNS, 95.7%. For the same compound, the growth was 84.5% in the test with SF-295 CNS; 98.2% in the test on SF-539 CNS; 79.9% in the test on UACC-257 melanoma; 95.9% with M14 melanoma; 51.6% in the test on HCT-15 colon; 93.5% in the test on HT29 colon. Also, the growth in the test on SNB-75 CNS was 102%; with SNB-19 CNS it was 91.2%; in the test on U251 CNS, 87.4%; in the test with PC-3 prostate, 74.3%; in the test on SK-MEL-5 melanoma it was 71.4%; in the test on UACC-62 melanoma, 77.6%. Besides, the growth with LOX IMVI melanoma is 93.6%.
Regarding `COc1ccc(NC(=O)c2ccc(C(F)(F)F)nc2Nc2ccc(Cl)cc2C)cc1Cl`, the growth was 9.29% (active) in the test with DU-145 prostate; 16.4% in the test with K-562 leukemia; 34.8% in the test with MALME-3M melanoma; 7.34% (active) with MDA-MB-231 breast; 42.5% with RXF 393 renal; 38.2% in the test on SF-268 CNS. In addition, the growth is 3.72% (active) with SF-295 CNS; 50.3% in the test with SF-539 CNS; 22% in the test on UACC-257 melanoma; 34.2% in the test with M14 melanoma; 22.4% with HCT-15 colon; 26.6% in the test on HT29 colon. The growth was 35% in the test on SNB-75 CNS; 30% in the test on SNB-19 CNS; 20.3% in the test with U251 CNS; 10.2% in the test on PC-3 prostate; 28.2% in the test on SK-MEL-5 melanoma; 15.3% in the test with UACC-62 melanoma. Besides, the growth in the test with LOX IMVI melanoma is 13.4%.
For `C=C(C)[C@@H]1CC[C@]2(C)[C@H](CC=C3[C@@H]4C[C@](C)(C(=O)N5CCN(C)CC5)CC[C@]4(C)CC[C@]32C)[C@@]1(C)CCC#N`, the growth with DU-145 prostate is 88.3%; in the test on K-562 leukemia, 23.4%; in the test with MALME-3M melanoma it was 77%; with MDA-MB-231 breast, 85.9%; in the test on RXF 393 renal it was 84.9%; with SF-268 CNS it was 72.5%. The growth is 95% with SF-295 CNS; 70.2% with SF-539 CNS; 51.4% in the test with UACC-257 melanoma; 66.6% in the test with M14 melanoma; 38.2% with HCT-15 colon; 33.2% with HT29 colon. The growth with SNB-75 CNS was 79.1%; with SNB-19 CNS, 89.4%; with U251 CNS it was 50%; in the test on PC-3 prostate it was 30.6%; in the test with SK-MEL-5 melanoma, 18.9%; in the test on UACC-62 melanoma it was 53.5%. Further, the growth in the test with LOX IMVI melanoma is 47.6%.
Take `O=C1c2ccccc2C(=O)c2c1oc1ccc3ccccc3c21`: the growth in the test on DU-145 prostate was 85.7%; with K-562 leukemia, 101%; with MALME-3M melanoma it was 27.8%; in the test with MDA-MB-231 breast it was 60%; in the test on RXF 393 renal, 88.2%; in the test with SF-268 CNS, 76.7%. Besides, the growth in the test on SF-295 CNS was 93.7%; in the test with SF-539 CNS it was 78.3%; in the test on UACC-257 melanoma, 77.7%; in the test with M14 melanoma it was 57.1%; with HCT-15 colon it was 65%; with HT29 colon, 106%. The growth with SNB-75 CNS was 93.3%; in the test on SNB-19 CNS it was 90%; in the test on U251 CNS, 81.1%; with PC-3 prostate, 72.3%; in the test with SK-MEL-5 melanoma it was 17.3%; in the test with UACC-62 melanoma, 84.2%. Also, in the test with LOX IMVI melanoma, the growth was 41.9%.
With `FC1(F)CCN(Cc2c[nH]c3cc(Cl)ccc23)C[C@H]1CCc1ccccc1`, the growth is 65% with DU-145 prostate; 31.4% with K-562 leukemia; 77.1% in the test on MALME-3M melanoma; 68.9% in the test on MDA-MB-231 breast; 64.3% in the test on RXF 393 renal; 72.1% in the test with SF-268 CNS. The growth in the test with SF-295 CNS was 54.5%; in the test with SF-539 CNS, 88.6%; with UACC-257 melanoma, 53.2%; in the test with M14 melanoma, 60%; in the test on HCT-15 colon, 51%; in the test with HT29 colon it was 26.6%. For the same compound, the growth with SNB-75 CNS was 40.8%; in the test with SNB-19 CNS, 68%; in the test on U251 CNS, 44.5%; in the test with PC-3 prostate it was 53.3%; in the test on SK-MEL-5 melanoma it was 62.7%; with UACC-62 melanoma it was 59.9%. Besides, the growth in the test with LOX IMVI melanoma was 46.9%.
Take `CC(=O)N(C)c1ccc(Nc2cc(C)[nH]c3ccc4ncnc4c23)cc1`: the growth with DU-145 prostate is 46.5%; in the test with K-562 leukemia, 29.5%; with MALME-3M melanoma it was 82.4%; in the test on MDA-MB-231 breast, 87.7%; in the test with RXF 393 renal, 41.7%; in the test with SF-268 CNS, 55%. In addition, the growth in the test with SF-295 CNS is 76.5%; in the test with SF-539 CNS it was 40.7%; in the test with UACC-257 melanoma, 48.2%; in the test on M14 melanoma, 76.9%; with HCT-15 colon, 82.5%; with HT29 colon, 48%. Besides, the growth is 55% in the test with SNB-75 CNS; 58.7% in the test with SNB-19 CNS; 49.9% in the test on U251 CNS; 50.5% in the test on PC-3 prostate; 51.4% in the test with SK-MEL-5 melanoma; 62.7% with UACC-62 melanoma. Moreover, in the test on LOX IMVI melanoma, the growth is 36.1%.
Consider `O=C(OCc1ccc2c(Cl)cc(Cl)c(O)c2n1)c1cc2ccccc2[nH]1`, for which the growth is -94.5% (active) with DU-145 prostate; -5.38% (active) with K-562 leukemia; -77.7% (active) in the test on MALME-3M melanoma; -78.3% (active) in the test on MDA-MB-231 breast; -94.9% (active) with RXF 393 renal; -80.4% (active) in the test with SF-268 CNS. Besides, the growth with SF-295 CNS is 64.3%; in the test with SF-539 CNS, -91.1% (active); with UACC-257 melanoma it was -72.4% (active); in the test with M14 melanoma, -69.7% (active); with HCT-15 colon, -50.2% (active); in the test on HT29 colon, -81.1% (active). The growth in the test with SNB-75 CNS was -94.8% (active); in the test on SNB-19 CNS it was 34.8%; in the test on U251 CNS, -92.6% (active); in the test on PC-3 prostate it was -79.8% (active); in the test with SK-MEL-5 melanoma, -97.6% (active); in the test with UACC-62 melanoma it was -70.7% (active). The growth with LOX IMVI melanoma was -91.2% (active).
Consider `CC(C)c1ccc(Cn2ccc3c4c(N)nc(NC5CC5)nc4ccc32)cc1`, for which the growth in the test on DU-145 prostate was -89.5% (active); with K-562 leukemia, -69.7% (active); in the test on MALME-3M melanoma, -91.6% (active); in the test with MDA-MB-231 breast, -89.6% (active); in the test on RXF 393 renal, -90.9% (active); in the test with SF-268 CNS it was -77.6% (active). Moreover, the growth in the test with SF-295 CNS is -82.8% (active); with SF-539 CNS, -91.5% (active); in the test with UACC-257 melanoma, -77.8% (active); in the test with M14 melanoma it was -86.2% (active); with HCT-15 colon it was -80.6% (active); in the test on HT29 colon it was -76.2% (active). For the same compound, the growth in the test with SNB-75 CNS is -94.4% (active); in the test on SNB-19 CNS, -85.1% (active); in the test on U251 CNS, -95.1% (active); in the test on PC-3 prostate it was -82% (active); in the test on SK-MEL-5 melanoma it was -96.1% (active); in the test on UACC-62 melanoma, -93.1% (active). The growth in the test with LOX IMVI melanoma is -90.2% (active).
